From PubChem BioAssay
TGFb SMAD3 inh: TGF-b pathway inhibition. Potency, µM (series often up to 46.1 µM), for the others: at the highest dose activity, negative = inhibition, actives largely listed as inhibitors. HepG2 CAGA-GFP TGF-b/SMAD3 reporter, GFP fluorescence, 18 h; TGF-beta stimulated, 500 pg/mL final. 1.2% of 410,000 active; further: on the % scale 0 is the no-effect control and ±100 the full control effect; nearly all actives have a fitted effect of over 65% in size
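Per well, imaged GFP fluorescence of HEPG2 CAGA-GFP cells gives the signal; cells get compound, then TGF-beta (500 pg/mL final), 18 h at 37 degrees C; %Activity versus -TGF-beta and +DMSO controls.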
HepG2 tox-1: kills HepG2 cells in TGF-b inhibitor counter-screen; HepG2 CAGA-GFP viability, ATP luminescence, 18 h; Potency, µM (doses to about 46.1 µM), for the others: at the highest dose activity change, negative = cytotoxicity, usual class: cytotoxic; 0.76% of 410,000 active; AID 588856
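CellTiter-Glo luminescence gave cytotoxicity after 18 hours at 37 degrees C. The cells were HepG2 CAGA-GFP in 1% FBS DMEM, stimulated with 500 pg/mL TGF-beta after compound addition. %Activity was normalised to no-cell wells (complete cell-killing) and DMSO (no toxicity), and curves were fitted and classified.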
A549 viability: kills or reduces viability of A549 cells in Nrf2 counter-screen; A549 ARE-Fluc cells, CellTiter-Fluor viability, 18-24 h; Potency, µM (top dose mostly 46 µM), without a hit: at the highest dose activity change, negative = cytotoxicity, actives largely listed as inhibitors; 0.16% of 390,000 active; further: on the % scale 0 is the no-effect control and ±100 the full control effect
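A549 ARE-Fluc cells in 5% FBS OPTI-MEM, 5000 cells/well, rested 2 h then exposed to compounds in concentration-response for 18-24 h at 37 °C. Viability by CellTiter-Fluor fluorescence (Ex 405/Em 525) after 30 min; luciferase luminescence (BugLite, 15 min, RT) read afterwards.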
Nrf2 ARE act: activates Nrf2 signaling; 0.31% of 410,000 active; Potency, µM (series often up to 46.1 µM), inactives show top-dose activation, hits mostly activators; AREc32 ARE-luciferase reporter (MCF7-derived line), luminescence, 24 h; further: % of control where 0% means no effect; nearly all actives have a fitted effect of over 65% in size
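Reporter line AREc32 (ARE-Fluc), seeded overnight in OPTI-MEM with 5% FBS; compound pin-transferred, 24 hr at 37 deg C, 5% CO2; luminescent read-out.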
Nrf2 block: Nrf2 pathway inhibition. A549 ARE-Fluc reporter, luciferase luminescence, 18-24 h. Potency, µM (doses to about 46 µM), for inactives: at the highest dose activity change, negative = inhibition, usual class: inhibitors. 2.1% of 360,000 active. AID 504444; further: on the % scale 0 is the no-effect control and ±100 the full control effect; nearly all actives have a fitted effect of over 60% in size
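Reporter: ARE-Fluc in A549. Exposure: 18-24 h, 37 °C, 5% CO2, 5% FBS OPTI-MEM. Readouts: fluorescent cytotoxicity (CellTiter-Fluor), then luminescent Nrf2 signal after BugLite.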
TGFb confirm: TGF-b pathway inhibition, cherry-pick retest. Potency, µM (titrated, usually from 46.1 µM), for the others: at the top dose activity, negative = inhibition, hits mostly inhibitors. shares compounds with TGFb SMAD3 inh. HepG2 CAGA-GFP TGF-b reporter, GFP fluorescence, 18 h; cells stimulated with TGF-beta, 500 pg/mL. AID 720534. 63% of 1,600 active; further: on the % scale 0 is the no-effect control and ±100 the full control effect; nearly all actives have a fitted effect of over 65% in size
HepG2 tox-2: counter-screen for TGF-b inhibitors: cytotoxicity in HepG2 cells; shares compounds with TGFb SMAD3 inh; HepG2 CAGA-GFP viability, ATP luminescence, 18 h; cells stimulated with TGF-beta, 500 pg/mL; Potency, µM (titrated, usually from 46.1 µM), without a hit: at the top dose activity, negative = cytotoxicity, usual class: inhibitors; 27% of 1,600 active; AID 720535; further: on the % scale 0 is the no-effect control and ±100 the full control effect; nearly all actives have a fitted effect of over 70% in size
CCL64 TGFb inh: blocks TGF-b signaling in CCL64 reporter cells; CCL64 CAGA-GFP reporter, TGF-b stimulated, GFP fluorescence, 18 h; shares compounds with TGFb SMAD3 inh; Potency, µM (top dose mostly 46.1 µM), for inactives: top-dose activity, negative = inhibition, hits mostly inhibitors; 41% of 1,600 active; further: nearly all actives have a fitted effect of over 65% in size
COP TGFb inh: validation of TGF-b inhibitors in HepG2 COP promoter reporter; shares compounds with TGFb SMAD3 inh; HepG2 COP-GFP TGF-b reporter, GFP fluorescence, 18 h; cells stimulated by added recombinant TGF-beta; Potency, µM (doses to about 46.1 µM), for inactives: at the top dose activity, negative = inhibition, actives largely listed as inhibitors; 3% of 1,600 active; further: nearly all actives have a fitted effect of over 70% in size
An asterisk follows results filed as active; [ ] = another dose, or the depositor's remark. The list is not random: actives were taken first. Their share in the collection is about 3.6%. The call rests on the fitted dose curve; in most records, active means well fitted curve in the direction sought with a large enough effect; inconclusive means small, poorly fitted or top-dose-only effect, or another doubt; inactive means no such curve, though single readings can be large; an effect the other way counts as inactive or inconclusive. Potency means the concentration at half of the fitted maximal effect.

Results for CCCOc1ccc(C(=O)CCN2CCN(C(=O)OCC)CC2)cc1 ?
TGFb SMAD3 inh: 15.8µM*; HepG2 tox-1: -44.6%; A549 viability: 4.5%; Nrf2 ARE act: inconclusive; Nrf2 block: -7.1%; TGFb confirm: 8.2µM*; HepG2 tox-2: 20.6µM*; CCL64 TGFb inh: 18.4µM*; COP TGFb inh: 23.1µM*

Results for CC(=O)Nc1ccc(C(=O)CSc2ncn(-c3ccccc3)n2)cc1 ?
TGFb SMAD3 inh: 2.82µM*; HepG2 tox-1: -22.3%; A549 viability: -9.8%; Nrf2 ARE act: 2.0%; Nrf2 block: inconclusive; TGFb confirm: inconclusive; HepG2 tox-2: -4.3%; CCL64 TGFb inh: 3.2%; COP TGFb inh: -2.7%

What do the screens show for `CC(NC(=O)C1CCCN1S(=O)(=O)c1ccccc1)c1ccccc1` (centres undefined)?
TGFb SMAD3 inh: inconclusive; HepG2 tox-1: -28.2%; A549 viability: 1.0%; Nrf2 ARE act: -0.3%; Nrf2 block: -12.5%; TGFb confirm: inconclusive; HepG2 tox-2: 7.4%; CCL64 TGFb inh: 8.8%; COP TGFb inh: 0.7%

How did Cc1[nH]n(-c2ccccc2)c(=O)c1C(=O)c1ccccc1 do in these assays?
TGFb SMAD3 inh: 0.0%; HepG2 tox-1: -40.9%; A549 viability: inconclusive; Nrf2 ARE act: -0.4%; Nrf2 block: inconclusive

How did Oc1ccc(C[C@H]2CNC(=S)N2CC2CCCN2C[C@H](Cc2ccc(O)cc2)N2C[C@H](Cc3ccc(O)cc3)N(CC3CCCCC3)C2=S)cc1 (some centres undefined) do in these assays?
TGFb SMAD3 inh: 10µM*; HepG2 tox-1: -23.3%; A549 viability: inconclusive; Nrf2 ARE act: -3.3%; Nrf2 block: 13µM*; TGFb confirm: 5.17µM*; HepG2 tox-2: 11.6µM*; CCL64 TGFb inh: 5.8µM*; COP TGFb inh: inconclusive

What do the screens show for `CC(C)c1ccc(CN2CCN(C(=O)CSc3nnnn3C3CC3)CC2)cc1`?
TGFb SMAD3 inh: inconclusive; HepG2 tox-1: -35.3%; A549 viability: -7.0%; Nrf2 ARE act: 0.3%; Nrf2 block: inconclusive; TGFb confirm: -22.1%; HepG2 tox-2: -21.6%; CCL64 TGFb inh: 1.0%; COP TGFb inh: 7.8%

How did CCCN(CC(=O)Nc1ccccc1C)C(=O)c1ccc(S(=O)(=O)N2CCCCC2)cc1 do in these assays?
TGFb SMAD3 inh: 0.2%; HepG2 tox-1: -0.5%; A549 viability: -11.3%; Nrf2 ARE act: -0.8%; Nrf2 block: 4.1%

How did CCOC(=O)c1ccc2c(c1)nc(C1CCN(S(=O)(=O)c3cccs3)CC1)n2CC do in these assays?
TGFb SMAD3 inh: inconclusive; HepG2 tox-1: -17.1%; A549 viability: inconclusive; Nrf2 ARE act: 1.6%; Nrf2 block: 25.9µM*; TGFb confirm: inconclusive; HepG2 tox-2: inconclusive; CCL64 TGFb inh: -9.8%; COP TGFb inh: 25.1%

What do the screens show for `N#CCSc1nc(-c2ccccc2)c2cc(Cl)ccc2n1`?
TGFb SMAD3 inh: -3.2%; HepG2 tox-1: 6.7%; A549 viability: -2.9%; Nrf2 ARE act: -0.6%; Nrf2 block: -18.7%

How did Cc1ccc(C(=O)CSc2cc(C)nc(SCC(=O)c3ccccc3)n2)cc1 do in these assays?
TGFb SMAD3 inh: inconclusive; HepG2 tox-1: -9.6%; A549 viability: inconclusive; Nrf2 ARE act: 0.5%; Nrf2 block: inconclusive; TGFb confirm: inconclusive; HepG2 tox-2: -15.2%; CCL64 TGFb inh: -2.8%; COP TGFb inh: 10.0%

Results for Cc1cc2c(SCC(=O)NC3CCCCC3)ncnc2s1 ?
TGFb SMAD3 inh: -8.6%; HepG2 tox-1: -7.2%; A549 viability: -15.8%; Nrf2 ARE act: -0.5%; Nrf2 block: inconclusive

What do the screens show for `O=C(COc1ncnc2ccccc12)Nc1cccc(S(=O)(=O)N2CCOCC2)c1`?
TGFb SMAD3 inh: inconclusive; HepG2 tox-1: 3.4%; A549 viability: -3.3%; Nrf2 ARE act: -0.1%; Nrf2 block: 4.5%

What do the screens show for `O=S(=O)(Nc1cc(Cl)ccc1-n1cncn1)c1cc(Br)ccc1Br`?
TGFb SMAD3 inh: 10µM*; HepG2 tox-1: -42.1%; A549 viability: inconclusive; Nrf2 ARE act: 0.5%; Nrf2 block: 13µM*; TGFb confirm: 20.6µM*; HepG2 tox-2: inconclusive; CCL64 TGFb inh: 20.6µM*; COP TGFb inh: 41.3%

How did O=C1C=C(Nc2ccccc2)C(=O)c2ccccc21 do in these assays?
TGFb SMAD3 inh: 3.98µM*; HepG2 tox-1: 5.01µM*; A549 viability: inconclusive; Nrf2 ARE act: 5.1%; Nrf2 block: inconclusive; TGFb confirm: 6.51µM*; HepG2 tox-2: 14.6µM*; CCL64 TGFb inh: inconclusive; COP TGFb inh: -65.3%

How did CCN1CCN(CCCNC(=O)c2ccc3c(c2)sc2nc(-c4ccc(C)cc4)cn23)CC1 do in these assays?
TGFb SMAD3 inh: -89.7%; HepG2 tox-1: -98.9%; A549 viability: -1.1%; Nrf2 ARE act: 6.7%; Nrf2 block: 26.0%

How did Cc1noc(C)c1COc1ccccc1C(=O)N(C)Cc1ccc(C(C)(C)C)cc1 do in these assays?
TGFb SMAD3 inh: 11.2µM*; HepG2 tox-1: -26.5%; A549 viability: -19.3%; Nrf2 ARE act: 2.5%; Nrf2 block: inconclusive; TGFb confirm: 16.4µM*; HepG2 tox-2: inconclusive; CCL64 TGFb inh: inconclusive; COP TGFb inh: 43.9%

Results for O=C1NC[C@H](Cc2ccccc2)N(C[C@H]2CCCN2C[C@H](Cc2ccc(O)cc2)N2C[C@H](Cc3ccc(O)cc3)N(CC3CCCCCC3)C(=O)C2=O)C1=O ?
TGFb SMAD3 inh: -0.1%; HepG2 tox-1: 11.6%; A549 viability: 4.9%; Nrf2 ARE act: 4.7%; Nrf2 block: -3.1%

What do the screens show for `Oc1ccc(C[C@H]2CN([C@@H](Cc3ccc(O)cc3)CN3CCC[C@@H]3CN3C(=S)NC[C@@H]3Cc3ccccc3)C(=S)N2CC2CCCCCC2)cc1`?
TGFb SMAD3 inh: 10µM*; HepG2 tox-1: -45.3%; Nrf2 ARE act: -3.0%; TGFb confirm: 23.1µM*; HepG2 tox-2: inconclusive; CCL64 TGFb inh: 8.2µM*; COP TGFb inh: 67.3%
